# Experimental data: PubChem BioAssay (Tox21)
# “And” between values parts separate entries of the source, which are not always exact repeats. Equal values may be shown once. Inconclusive results are not listed. A call without a number means that no potency is given here. Where a structure was tested more than once in an assay, its records may differ in their call. The source made the active and inactive calls. Unless noted, the call rests on the fitted dose curve; in most records, active means well fitted curve in the direction sought with a large enough effect in the repeat runs; inconclusive means weak or mixed curves; inactive means no such curve, though single readings can be large; an effect the other way counts as inactive or inconclusive.
# Assays:
# [1] = qHTS assay to identify small molecule agonists of the hypoxia (HIF-1) signaling pathway - cell viability counter screen (AID 1224844; calls by dose curve; further: nearly all actives have a fitted effect of over 50% in size; further: potency means the concentration at half of the fitted maximal effect)
# Method in brief: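 HRE-bla ME-180 cells in medium with 0.5% dialyzed FBS were preincubated 5 hrs at 37C, exposed to compounds for 17 hrs, then viability was read as CellTiter-Glo luminescence after 30 min at room temperature, in the reporter wells.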
# [2] = qHTS assay to identify small molecule agonists of the hypoxia (HIF-1) signaling pathway (AID 1224846; active means well fitted activation curve with a large enough effect in the signal ratio in the repeat runs, not every such curve was filed as active; the % refers to the signal ratio)
# Method in brief: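 HRE-bla ME-180 cells (beta-lactamase reporter under hypoxia response element) were plated at 2,000 cells/well in medium with 0.5% dialyzed FBS, rested 5 hrs, then given compounds in DMSO for 17 hrs at 37C, 5% CO2. Reporter induction was read with CCF4-AM FRET substrate.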
# [3] = qHTS assay to identify small molecule agonists of H2AX - cell viability counter screen (AID 1224847; calls by dose curve; further: nearly all actives have a fitted effect of over 30% in size; further: potency means the concentration at half of the fitted maximal effect)
# Method in brief: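 After overnight plating of 1000 CHO-K1 cells per well, a 15-concentration compound series was applied for 3 hr at 37C. Luminescence from CellTiter-Glo, read following 30 min at room temperature, reflected cell viability.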
# [4] = qHTS RealTime-Glo MT Cell Viability Assay in HepG2 cells - 24 hour (AID 1224867); further: nearly all actives have a fitted effect of over 50% in size; further: potency means the concentration at half of the fitted maximal effect
# Method in brief: (§1)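 qHTS, HepG2, 600 cells/well, RealTime-Glo (NanoLuc + prosubstrate) added with cells; 5 h preincubation; DMSO compound addition; 37 C; luminescence at 0/8/16/24/32/40 h.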
# [5] = qHTS RealTime-Glo MT Cell Viability Assay in HEK293 cells - 32 hour (AID 1224868); further: nearly all actives have a fitted effect of over 50% in size; further: potency means the concentration at half of the fitted maximal effect
# Method in brief: (§2)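 Assay medium contained NanoLuc luciferase plus cell-permeant prosubstrate, added with HEK293 cells at 600 cells/well. After 5 h at 37 C/5% CO2 compounds were added; plates stayed at 37 C for 40 h with serial luminescence reads.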
# [6] = A CellTox Green Cytotoxicity Assay to monitor cytotoxicity in HEK293 cells - 0 hour (AID 1224869); further: nearly all actives have a fitted effect of over 50% in size; further: potency means the concentration at half of the fitted maximal effect
# Method in brief: (§3)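 HEK293 cells premixed with CellTox Green dye were seeded at 600 cells/well and left 5 h at 37 C/5% CO2 before pin transfer of 23 nL compound in DMSO. Fluorescence from dye bound to dead-cell DNA was read during 40 h treatment.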
# [7] = qHTS RealTime-Glo MT Cell Viability Assay in HepG2 cells - 40 hour (AID 1224870); further: nearly all actives have a fitted effect of over 50% in size; further: potency means the concentration at half of the fitted maximal effect
# Method in brief: (§4)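 Real-time viability: cells seeded at 600 per well together with NanoLuc and cell-permeant prosubstrate, compounds added after 5 h incubation. Luminescence tracked at 0, 8, 16, 24, 32 and 40 h of exposure.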
# [8] = A CellTox Green Cytotoxicity Assay to monitor cytotoxicity in HEK293 cells - 40 hour (AID 1224871); further: nearly all actives have a fitted effect of over 45% in size; further: potency means the concentration at half of the fitted maximal effect
# Method in brief: as §3
# [9] = qHTS RealTime-Glo MT Cell Viability Assay in HEK293 cells - 16 hour (AID 1224872); further: nearly all actives have a fitted effect of over 50% in size; further: potency means the concentration at half of the fitted maximal effect
# Method in brief: as §2
# [10] = qHTS RealTime-Glo MT Cell Viability Assay in HepG2 cells - 8 hour (AID 1224873); further: nearly all actives have a fitted effect of over 55% in size; further: potency means the concentration at half of the fitted maximal effect
# Method in brief: as §4
# [11] = qHTS RealTime-Glo MT Cell Viability Assay in HEK293 cells - 40 hour (AID 1224874); conditions: RealTime-Glo luminescence; max response: stronger effect = lower value; further: nearly all actives have a fitted effect of over 50% in size; further: potency means the concentration at half of the fitted maximal effect
# Method in brief: (§5)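 HEK293 cells mixed with RealTime-Glo reagents (NanoLuc plus cell-permeant prosubstrate) at 600 cells/well, preincubated 5 h at 37 C/5% CO2, then given 23 nL compound in DMSO. Nonlytic luminescence from viable cells was read at 0, 8, 16, 24, 32 and 40 h.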
# [12] = qHTS RealTime-Glo MT Cell Viability Assay in HepG2 cells - 32 hour (AID 1224877); further: nearly all actives have a fitted effect of over 55% in size; further: potency means the concentration at half of the fitted maximal effect
# Method in brief: as §1
# [13] = A CellTox Green Cytotoxicity Assay to monitor cytotoxicity in HepG2 cells - 24 hour (AID 1224878); further: nearly all actives have a fitted effect of over 45% in size; further: potency means the concentration at half of the fitted maximal effect
# Method in brief: (§6)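 HepG2 cells were seeded together with the CellTox Green dye at 600 cells/well, left 5 h at 37 C/5% CO2, then given compounds in DMSO. Fluorescence from dye bound to dead-cell DNA was read repeatedly over 40 h of treatment at 37 C.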
# [14] = A CellTox Green Cytotoxicity Assay to monitor cytotoxicity in HepG2 cells - 40 hour (AID 1224879); further: nearly all actives have a fitted effect of over 40% in size; further: potency means the concentration at half of the fitted maximal effect
# Method in brief: as §6
# [15] = qHTS RealTime-Glo MT Cell Viability Assay in HEK293 cells - 0 hour (AID 1224880); further: top concentration of the series differs between compounds; nearly all actives have a fitted effect of over 45% in size
# Method in brief: as §5
# [16] = qHTS assay to identify small molecule agonists of H2AX (AID 1224845; active means well fitted activation curve with a large enough effect in the signal ratio in the repeat runs, not every such curve was filed as active; the % refers to the signal ratio; further: potency means the concentration at half of the fitted maximal effect)
# Method in brief: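 Phospho-H2AX Ser139 measured by HTRF (ex 320 nm; em 665 and 620 nm) after 24 hr antibody incubation. Compounds, 15 concentrations, 0.76% DMSO, were applied to CHO-K1 cells for 3hr at 37C before lysis.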
# [17] = A CellTox Green Cytotoxicity Assay to monitor cytotoxicity in HEK293 cells - 24 hour (AID 1224875); further: nearly all actives have a fitted effect of over 45% in size; further: potency means the concentration at half of the fitted maximal effect
# Method in brief: as §3
# [18] = A CellTox Green Cytotoxicity Assay to monitor cytotoxicity in HepG2 cells - 16 hour (AID 1224876); further: nearly all actives have a fitted effect of over 45% in size; further: potency means the concentration at half of the fitted maximal effect
# Method in brief: as §6
# [19] = qHTS assay to identify small molecule antagonists of the estrogen related receptor (ERR) signaling pathway from Tox21 library (AID 1224848); further: nearly all actives have a fitted effect of over 50% in size; further: potency means the concentration at half of the fitted maximal effect
# Method in brief: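 Reading was by luminescence 30 min after ONE-Glo addition. Before that, ERR cells at 2,000 per well had rested 6 h at 37 C/5% CO2 and then received pin-tooled compounds in DMSO for 18 h at 37 C.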
# [20] = qHTS assay to identify small molecule agonists of the estrogen related receptor (ERR) signaling pathway from Tox21 library (AID 1224849; calls by dose curve; further: nearly all actives have a fitted effect of over 15% in size); conditions: ERR reporter cell line, ONE-Glo luciferase, 18 h; at 92.4 µM (top of the series)
# Method in brief: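 ERR reporter cell line (NTP) seeded, rested 6 h at 37 C/5% CO2, then pinned with Tox21 compounds in DMSO. After 18 h at 37 C, ONE-Glo luciferase luminescence was read following 30 min at room temperature.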
structure (smiles),measurement,setting,value
C[C@]12CCC(=O)C=C1CC[C@@H]1[C@@H]2CC[C@@]2(C)[C@H]1CC[C@]2(C)O,Potency,[1],inactive
same,outcome,[2],inactive
same,Potency,[3],71.9 µM (active) and inactive
same,Potency,[4],inactive
same,Potency,[5],22.1 µM (active)
same,Potency,[6],44 µM (active) and inactive
same,Potency,[7],inactive
same,Potency,[8],49.4 µM (active) and inactive
same,Potency,[9],19.7 µM (active)
same,Potency,[10],inactive
same,Potency,[11],19.7 µM (active)
same,Potency,[12],inactive
same,Potency,[13],35 µM (active)
same,Potency,[14],19.7 µM (active) and 23.9 µM (active)
same,Potency,[15],inactive
Clc1ccccc1-c1nnc(-c2ccccc2Cl)nn1,Potency,[1],inactive
same,Potency,[16],inactive
same,outcome,[2],inactive
same,Potency,[5],inactive
same,Potency,[6],inactive
same,Potency,[7],inactive
same,Potency,[8],inactive
same,Potency,[9],inactive
same,Potency,[10],inactive
same,max response,[11],-1.79% (inactive) and -6.1% (inactive)
same,Potency,[17],inactive
same,Potency,[18],inactive
same,Potency,[12],inactive
same,Potency,[13],inactive
same,Potency,[14],inactive
C[N+](C)(C)CC(=O)O,Potency,[1],inactive
same,Potency,[16],inactive
same,Potency,[5],inactive
same,Potency,[6],inactive
same,Potency,[7],inactive
same,Potency,[8],inactive
same,Potency,[9],inactive
same,Potency,[10],inactive
same,max response,[11],5.5% (inactive) and 7.98% (inactive)
same,Potency,[18],inactive
same,Potency,[12],inactive
same,Potency,[13],inactive
same,Potency,[14],inactive
same,Potency,[15],inactive
Nc1ccc([N+](=O)[O-])cc1N,Potency,[1],21.9 µM (active) and inactive
same,outcome,[2],inactive
same,Potency,[3],inactive
same,Potency,[19],inactive
same,"activity change, positive = activation",[20],-63% (inactive) and 34.6% (active)
same,Potency,[5],inactive
same,Potency,[6],inactive
same,Potency,[7],inactive
same,Potency,[8],inactive
same,Potency,[9],inactive
same,Potency,[10],inactive
same,max response,[11],0.0622% (inactive) and -18.5% (inactive)
same,Potency,[17],inactive
same,Potency,[18],inactive
same,Potency,[12],inactive
same,Potency,[13],inactive
same,Potency,[14],inactive
same,Potency,[15],inactive
CCCCCCCC[N+](C)(CCCCCCCC)CCCCCCCC,Potency,[1],15.5 µM (active) and 9.79 µM (active) and 19.5 µM (active)
same,Potency,[16],inactive and 17.9 µM (active)
same,Potency,[3],44.9 µM (active) and 567 nM (active) and 35.7 µM (active)
same,Potency,[4],10.9 µM (active) and 21.9 µM (active) and 9.77 µM (active)
same,Potency,[5],218 nM (active) and 138 nM (active) and 1.55 µM (active)
same,Potency,[6],inactive
same,Potency,[7],9.75 µM (active) and 15.5 µM (active) and 8.71 µM (active)
same,Potency,[8],24.5 µM (active) and 27.6 µM (active) and 12.3 µM (active)
same,Potency,[9],2.75 µM (active) and 1.1 µM (active) and 6.16 µM (active)
same,Potency,[10],17.3 µM (active) and 30.9 µM (active) and 17.4 µM (active)
same,Potency,[11],173 nM (active) and 138 nM (active) and 1.1 µM (active)
same,Potency,[17],21.8 µM (active) and 21.9 µM (active) and 9.77 µM (active)
same,Potency,[18],15.5 µM (active) and 21.9 µM (active) and 17.4 µM (active)
same,Potency,[12],9.75 µM (active) and 19.5 µM (active) and 8.71 µM (active)
same,Potency,[13],9.75 µM (active) and 19.5 µM (active) and 15.5 µM (active)
same,Potency,[14],13.8 µM (active) and 19.5 µM (active)
same,Potency,[15],inactive
NN=C(N)N,Potency,[1],inactive
same,Potency,[16],inactive
same,Potency,[5],inactive
same,Potency,[6],inactive
same,Potency,[7],inactive
same,Potency,[8],inactive
same,Potency,[9],inactive
same,max response,[11],-2.73% (inactive) and -1.15% (inactive)
same,Potency,[17],inactive
same,Potency,[12],inactive
same,Potency,[13],inactive
same,Potency,[14],inactive
COc1ccc(CO)cc1,Potency,[1],inactive
same,Potency,[16],inactive
same,outcome,[2],inactive
same,Potency,[5],inactive
same,Potency,[6],inactive
same,Potency,[7],inactive
same,Potency,[8],inactive
same,Potency,[9],inactive
same,Potency,[10],inactive
same,max response,[11],11.4% (inactive) and -15.8% (inactive)
same,Potency,[12],inactive
same,Potency,[13],inactive
same,Potency,[14],inactive
CNC(=O)CSP(=S)(OC)OC,Potency,[1],inactive
same,outcome,[2],inactive
same,Potency,[3],inactive
same,Potency,[5],inactive
same,Potency,[6],inactive
same,Potency,[7],inactive
same,Potency,[8],inactive
same,Potency,[9],inactive
same,Potency,[10],inactive
same,max response,[11],-14.6% (inactive) and -0.812% (inactive)
same,Potency,[17],inactive
same,Potency,[18],inactive
same,Potency,[12],inactive
same,Potency,[13],inactive
same,Potency,[14],inactive
COP(=O)(NC(C)=O)SC (centres undefined),Potency,[1],inactive
same,Potency,[16],inactive
same,outcome,[2],inactive
same,Potency,[5],inactive
same,Potency,[6],inactive
same,Potency,[7],inactive
same,Potency,[8],inactive
same,Potency,[9],inactive
same,max response,[11],1.36% (inactive) and 10.1% (inactive)
same,Potency,[17],inactive
same,Potency,[12],inactive
same,Potency,[13],inactive
same,Potency,[14],inactive
same,Potency,[15],inactive
C=CC(=O)OCC(CC)(COC(=O)C=C)COC(=O)C=C,Potency,[1],20 µM (active) and 12.3 µM (active)
same,Potency,[19],15.8 µM (active) and 19.3 µM (active)
same,"activity change, positive = activation",[20],-82.1% (inactive) and -76.4% (inactive)
same,Potency,[4],25.2 µM (active) and 12.3 µM (active)
same,Potency,[5],3.56 µM (active) and 11 µM (active)
same,Potency,[6],inactive
same,Potency,[7],35.6 µM (active) and 12.3 µM (active)
same,Potency,[8],4.48 µM (active) and 7.76 µM (active)
same,Potency,[9],6.33 µM (active) and 12.3 µM (active)
same,Potency,[10],22.5 µM (active) and 9.77 µM (active)
same,Potency,[11],3.56 µM (active) and 9.77 µM (active)
same,Potency,[18],inactive
same,Potency,[12],25.2 µM (active) and 12.3 µM (active)
same,Potency,[13],14.2 µM (active)
same,Potency,[14],12.6 µM (active)
same,Potency,[15],inactive
